Inconclusive results are not listed. Active and inactive are the calls of the source. The calls were made as follows: active = hit-call score of the fitted dose curve at least 0.9, where 1 is the maximum; inconclusive = response in the unintended direction; inactive = score below 0.9.

Tested on in one test: not listed separately
Put plainly: Tanguay_ZF_120hpf_TRUN_legacy: (Legacy) Oregon State University Tanguay Lab 120 Hour Post-fertilization zebrafish Assay for Truncated Body (AID 2283655). An outline of the steps:
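Binary presence/absence of truncated body is recorded at 120 hpf by brightfield, with non-mortality endpoints skipped after death. Exposure is static from 6 hpf in sealed dark plates at 28C, using dechorionated wild-type zebrafish, 0.64% DMSO.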
Take `CCOc1cc(C(C)(C)C)ccc1C1COC(c2c(F)cccc2F)=N1` (centres undefined): the compound was classed as inactive.
The same measure, in the same setting: as for `O=C(Nc1ccccc1-c1ccc(Cl)cc1)c1cccnc1Cl`, the entry is “inactive”; as for `CCNP(=S)(OC)O/C(C)=C/C(=O)OC(C)C` (centres undefined), “inactive”.
On the same count and under the same terms, as for `CCCCC(O)(Cn1cncn1)c1ccc(Cl)cc1Cl` (centres undefined), the entry is “inactive”; as for `CCCCOCN(C(=O)CCl)c1c(CC)cccc1CC`, “inactive”; as for `COC(=O)NC(=S)Nc1ccccc1NC(=S)NC(=O)OC`, “inactive”.
Still for that read-out and setting: as for `CNC(=O)Oc1cccc2ccccc12`, the entry is “inactive”; as for `COCC(=O)N(c1c(C)cccc1C)C(C)C(=O)OC` (centres undefined), “inactive”; as for `Nc1c(Cl)c(F)nc(OCC(=O)O)c1Cl`, “inactive”.
For `CSC(=O)c1c(C(F)F)nc(C(F)(F)F)c(C(=O)SC)c1CC(C)C`, the compound was classed as inactive.
For `Clc1nc(Cl)nc(Nc2ccccc2Cl)n1`, the outcome was inactive.
Same read-out and setting: as for `CCOc1nc(C(Cl)(Cl)Cl)ns1`, the entry is “inactive”; as for `CC1(C)CCC(=Cc2ccc(Cl)cc2)C1(O)Cn1cncn1` (centres undefined), “inactive”.
The same measure, in the same setting: as for `CN=C=S`, the entry is “inactive”; as for `CC(C)C1(C)N=C(c2ncccc2C(=O)O)NC1=O` (centres undefined), “inactive”; as for `CC(C)N1C(=O)N(c2ccccc2)CSC1=NC(C)(C)C`, “inactive”.
The same measure, in the same setting: as for `CN/C(=N\[N+](=O)[O-])NCc1cnc(Cl)s1`, the entry is “inactive”; as for `Cc1cnc(C2=NC(C)(C(C)C)C(=O)N2)c(C(=O)O)c1` (centres undefined), “inactive”.
Turning to `C=CCOC(=O)C(C)(C)OC(=O)c1cc(-n2c(=O)cc(C(F)(F)F)n(C)c2=O)ccc1Cl`, the call was inactive.
On the same count and under the same terms, as for `CCN(CC)c1nc(C)cc(OP(=S)(OC)OC)n1`, the entry is “inactive”; as for `CC(C)Nc1nc(Cl)nc(NC(C)C)n1`, “inactive”; as for `CCOC(=O)C(C)OC(=O)c1cc(Oc2ccc(C(F)(F)F)cc2Cl)ccc1[N+](=O)[O-]` (centres undefined), “inactive”.
Still for that read-out and setting: as for `O=c1n(Cl)c(=O)n(Cl)c(=O)n1Cl`, the entry is “inactive”; as for `Cc1ccc(N=CN(C)C=Nc2ccc(C)cc2C)c(C)c1`, “inactive”.
Same read-out and setting: as for `Clc1cccc(C(Cl)(Cl)Cl)n1`, the entry is “inactive”; as for `C=C(C)CN(CC)c1c([N+](=O)[O-])cc(C(F)(F)F)cc1[N+](=O)[O-]`, “inactive”.
Take `CC(C)N1C(=O)c2ccccc2NS1(=O)=O`: the compound was classed as inactive.
The same measure, in the same setting: as for `CCNC(=O)NC(=O)C(C#N)=NOC`, the entry is “inactive”; as for `COC(=O)NS(=O)(=O)c1ccc(N)cc1`, “inactive”.

Tested on in another test: not listed separately
Put plainly: Tanguay_ZF_120hpf_NC_legacy: (Legacy) Oregon State University Tanguay Lab 120 Hour Post-fertilization zebrafish Assay for Notochord and Tail Malformation (AID 2283656). The method, boiled down:
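Binary notochord-distortion calls, made by brightfield inspection, form the read-out; activity is fitted in the positive direction against DMSO. Exposure ran statically from 6 to 120 hpf at 28C with 0.64% DMSO.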
Consider `CCOc1cc(C(C)(C)C)ccc1C1COC(c2c(F)cccc2F)=N1` (centres undefined), for which the call was inactive.
Same read-out and setting: as for `Nc1c(Cl)c(Cl)nc(C(=O)O)c1Cl`, the entry is “inactive”; as for `COP(=S)(OC)SCn1nnc2ccccc2c1=O`, “inactive”.
Same read-out and setting: as for `CCNP(=S)(OC)O/C(C)=C/C(=O)OC(C)C` (centres undefined), the entry is “inactive”; as for `CCCCC(O)(Cn1cncn1)c1ccc(Cl)cc1Cl` (centres undefined), “inactive”.
For `CCCCOCN(C(=O)CCl)c1c(CC)cccc1CC`, the compound was called inactive.
Same read-out and setting: as for `CO/N=C(/C1=NOCCO1)c1ccccc1Oc1ncnc(Oc2ccccc2Cl)c1F`, the entry is “inactive”.
The same measure, in the same setting: as for `COC(=O)NC(=S)Nc1ccccc1NC(=S)NC(=O)OC`, the entry is “inactive”; as for `Nc1c(Cl)c(F)nc(OCC(=O)O)c1Cl`, “inactive”.
Same read-out and setting: as for `CSC(=O)c1c(C(F)F)nc(C(F)(F)F)c(C(=O)SC)c1CC(C)C`, the entry is “inactive”; as for `Clc1nc(Cl)nc(Nc2ccccc2Cl)n1`, “inactive”.
On to `CC1(C)CCC(=Cc2ccc(Cl)cc2)C1(O)Cn1cncn1` (centres undefined), for which the outcome was inactive.
Still for that read-out and setting: as for `CC(C)C1(C)N=C(c2ncccc2C(=O)O)NC1=O` (centres undefined), the entry is “inactive”.
For the compound `CC(C)N1C(=O)N(c2ccccc2)CSC1=NC(C)(C)C`, the outcome was inactive.
In the case of `CN/C(=N\[N+](=O)[O-])NCc1cnc(Cl)s1`, the outcome was inactive.
The same measure, in the same setting: as for `Cc1cnc(C2=NC(C)(C(C)C)C(=O)N2)c(C(=O)O)c1` (centres undefined), the entry is “inactive”.
The same measure, in the same setting: as for `CCN(CC)c1nc(C)cc(OP(=S)(OC)OC)n1`, the entry is “inactive”; as for `CC(C)Nc1nc(Cl)nc(NC(C)C)n1`, “inactive”.
In the case of `CCOC(=O)C(C)OC(=O)c1cc(Oc2ccc(C(F)(F)F)cc2Cl)ccc1[N+](=O)[O-]` (centres undefined), the outcome was inactive.
The same measure, in the same setting: as for `COC(=O)N(C(=O)N1CO[C@@]2(C(=O)OC)Cc3cc(Cl)ccc3C2=N1)c1ccc(OC(F)(F)F)cc1`, the entry is “inactive”; as for `O=c1n(Cl)c(=O)n(Cl)c(=O)n1Cl`, “inactive”.
The same measure, in the same setting: as for `Cc1ccc(N=CN(C)C=Nc2ccc(C)cc2C)c(C)c1`, the entry is “inactive”; as for `Clc1cccc(C(Cl)(Cl)Cl)n1`, “inactive”.
The same measure, in the same setting: as for `OC(c1ccc(Cl)cc1)(c1ccc(Cl)cc1)C(Cl)(Cl)Cl`, the entry is “inactive”; as for `C=C(C)CN(CC)c1c([N+](=O)[O-])cc(C(F)(F)F)cc1[N+](=O)[O-]`, “inactive”.
For `O=C(O)c1c(Cl)ccc2cc(Cl)cnc12`, the result was inactive.
Still for that read-out and setting: as for `CCNC(=O)NC(=O)C(C#N)=NOC`, the entry is “inactive”; as for `COC(=O)NS(=O)(=O)c1ccc(N)cc1`, “inactive”.

Read-out in a further test: ABC Transporter (ABCB1), ABCB1 (gene 5243)
Description: CLD_ABCB1_6hr: CellzDirect (CLD) Gene Expression Assay for ABC Transporter (ABCB1) at 6 hours (AID 2283659).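 Also: hits raise ABCB1 transcript above the DMSO vehicle baseline.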 The method, boiled down:
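ABCB1 transcript measured by quantitative nuclease protection assay, chemiluminescent read-out, 6 h after dosing human hepatocyte cultures (0.2% DMSO vehicle, daily redosing). Activity fitted as increase over DMSO baseline; cytotoxicity flagged by phase-contrast morphology.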
In the case of `CCOc1cc(C(C)(C)C)ccc1C1COC(c2c(F)cccc2F)=N1` (centres undefined), the outcome was inactive.
Same read-out and setting: as for `Nc1c(Cl)c(Cl)nc(C(=O)O)c1Cl`, the entry is “inactive”; as for `O=C(Nc1ccccc1-c1ccc(Cl)cc1)c1cccnc1Cl`, “inactive”; as for `COP(=S)(OC)SCn1nnc2ccccc2c1=O`, “inactive”.
Same read-out and setting: as for `CCNP(=S)(OC)O/C(C)=C/C(=O)OC(C)C` (centres undefined), the entry is “inactive”; as for `CCCCC(O)(Cn1cncn1)c1ccc(Cl)cc1Cl` (centres undefined), “inactive”.
Still for that read-out and setting: as for `CO/N=C(/C1=NOCCO1)c1ccccc1Oc1ncnc(Oc2ccccc2Cl)c1F`, the entry is “inactive”.
On to `COCC(=O)N(c1c(C)cccc1C)C(C)C(=O)OC` (centres undefined), for which the result was inactive.
Regarding `Nc1c(Cl)c(F)nc(OCC(=O)O)c1Cl`, the call was inactive.
Still for that read-out and setting: as for `CCOc1nc(C(Cl)(Cl)Cl)ns1`, the entry is “inactive”.
Same read-out and setting: as for `CC1(C)CCC(=Cc2ccc(Cl)cc2)C1(O)Cn1cncn1` (centres undefined), the entry is “inactive”.
With `CN=C=S`, the compound was classed as inactive.
The same measure, in the same setting: as for `CC(C)C1(C)N=C(c2ncccc2C(=O)O)NC1=O` (centres undefined), the entry is “inactive”; as for `CC(C)N1C(=O)N(c2ccccc2)CSC1=NC(C)(C)C`, “inactive”.
With `Cc1cnc(C2=NC(C)(C(C)C)C(=O)N2)c(C(=O)O)c1` (centres undefined), the compound was called inactive.
The same measure, in the same setting: as for `C=CCOC(=O)C(C)(C)OC(=O)c1cc(-n2c(=O)cc(C(F)(F)F)n(C)c2=O)ccc1Cl`, the entry is “inactive”; as for `CC(C)Nc1nc(Cl)nc(NC(C)C)n1`, “inactive”.
For the compound `CCOC(=O)C(C)OC(=O)c1cc(Oc2ccc(C(F)(F)F)cc2Cl)ccc1[N+](=O)[O-]` (centres undefined), the result was inactive.
On the same count and under the same terms, as for `COC(=O)N(C(=O)N1CO[C@@]2(C(=O)OC)Cc3cc(Cl)ccc3C2=N1)c1ccc(OC(F)(F)F)cc1`, the entry is “inactive”; as for `Cc1ccc(N=CN(C)C=Nc2ccc(C)cc2C)c(C)c1`, “inactive”; as for `Clc1cccc(C(Cl)(Cl)Cl)n1`, “inactive”.
On the same count and under the same terms, as for `OC(c1ccc(Cl)cc1)(c1ccc(Cl)cc1)C(Cl)(Cl)Cl`, the entry is “inactive”; as for `CC(C)=CC1C(C(=O)OCc2coc(Cc3ccccc3)c2)C1(C)C` (centres undefined), “inactive”.
Same read-out and setting: as for `C=C(C)CN(CC)c1c([N+](=O)[O-])cc(C(F)(F)F)cc1[N+](=O)[O-]`, the entry is “inactive”; as for `O=C(O)c1c(Cl)ccc2cc(Cl)cnc12`, “inactive”.
As to `CC(C)N1C(=O)c2ccccc2NS1(=O)=O`, the call was inactive.
Turning to `COC(=O)NS(=O)(=O)c1ccc(N)cc1`, the compound was called inactive.
